From PubChem BioAssay AID1159580 (chemical genetic matrix, 2015)
Out of some 5,500 compounds screened, about 2,000 (36%) were called active. Inconclusive results (about 18%) are left out. Rule as the data show it: active = normalized growth mostly below about 0.91 (no sharp cut-off); inconclusive = no clear call, values can overlap the other calls; inactive = mostly above about 0.92. The list shows a part of the results.

Experiment: chemical genetic growth profiling, strain panel (AID 1159580);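 also: tested at 20 µM; growth read once vehicle control cultures reached saturation at 30 °C; 1 = growth at the plate median or of vehicle wells; lower values mean less growth of the strain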
Conditions: growth OD

Measured: normalized growth

CCC(=O)Nc1ccc(Cl)c(Cl)c1
inactive: S. cerevisiae deletion strains, locus YJR043C, strain POL32, hits give low values 0.931 | S. cerevisiae deletion strains, locus YJR075W, strain HOC1, hits give low values 0.965 | S. cerevisiae deletion strains, locus YKL009W, strain mrt4, hits give low values 0.976 | S. cerevisiae deletion strains, locus YKL068W, hits give low values 0.999 | S. cerevisiae deletion strains, locus YKL085W, strain MDH1 (second series), hits give low values 0.999 | S. cerevisiae deletion strains, locus YKL085W, strain MDH1, hits give low values 0.999 | S. cerevisiae deletion strains, locus YKL160W, strain elf1, hits give low values 0.984 | S. cerevisiae deletion strains, locus YKL190W, strain CNB1, hits give low values 1 | S. cerevisiae deletion strains, locus YKR001C, strain vps1, hits give low values 0.973 | S. cerevisiae deletion strains, locus YKR026C, strain gcn3, hits give low values 1 | S. cerevisiae deletion strains, locus YKR091W, strain srl3, hits give low values 0.982 | S. cerevisiae deletion strains, locus YLL001W, strain dnm1, hits give low values 0.99 | S. cerevisiae deletion strains, locus YLL026W, hits give low values 0.989 | S. cerevisiae deletion strains, locus YLL041C, strain sdh2, hits give low values 0.996 | S. cerevisiae deletion strains, locus YLR027C, strain aat2, hits give low values 1 | S. cerevisiae deletion strains, locus YLR039C, strain RIC1, hits give low values 1.02 | S. cerevisiae deletion strains, locus YLR058C, strain SHM2, hits give low values 1 | S. cerevisiae deletion strains, locus YLR102C, strain apc9, hits give low values 1 | S. cerevisiae deletion strains, locus YLR221C, strain rsa3, hits give low values 0.986 | S. cerevisiae deletion strains, locus YLR258W, strain gsy2, hits give low values 0.996 | S. cerevisiae deletion strains, locus YLR262C, strain YPT6 (second series), hits give low values 1 | S. cerevisiae deletion strains, locus YLR262C, strain YPT6, hits give low values 0.978 | S. cerevisiae deletion strains, locus YLR268W, strain sec22, hits give low values 0.982 | S. cerevisiae deletion strains, locus YLR320W, strain mms22, hits give low values 0.969 | S. cerevisiae deletion strains, locus YLR330W, strain CHS5, hits give low values 0.995 | S. cerevisiae deletion strains, locus YLR342W, strain FKS1 (second series), hits give low values 0.981 | S. cerevisiae deletion strains, locus YLR342W, strain FKS1, hits give low values 0.973 | S. cerevisiae deletion strains, locus YLR357W, strain rsc2, hits give low values 0.952 | S. cerevisiae deletion strains, locus YLR370C, strain arc18, hits give low values 0.985 | S. cerevisiae deletion strains, locus YLR371W, strain rom2, hits give low values 1.01 | S. cerevisiae deletion strains, locus YLR384C, strain iki3, hits give low values 1.01 | S. cerevisiae deletion strains, locus YLR418C, strain cdc73, hits give low values 0.866 | S. cerevisiae deletion strains, locus YML016C, strain PPZ1, hits give low values 0.997 | S. cerevisiae deletion strains, locus YML032C, strain rad52, hits give low values 1 | S. cerevisiae deletion strains, locus YML120C, strain ndi1, hits give low values 1 | S. cerevisiae deletion strains, locus YML124C, strain tub3, hits give low values 1 | S. cerevisiae deletion strains, locus YMR058W, strain fet3, hits give low values 0.993 | S. cerevisiae deletion strains, locus YMR078C, strain ctf18, hits give low values 1 | S. cerevisiae deletion strains, locus YMR125W, strain sto1, hits give low values 0.98 | S. cerevisiae deletion strains, locus YMR129W, hits give low values 0.98 | S. cerevisiae deletion strains, locus YMR205C, strain PFK2, hits give low values 0.958 | S. cerevisiae deletion strains, locus YMR223W, strain ubp8, hits give low values 1 | S. cerevisiae deletion strains, locus YMR231W, strain pep5, hits give low values 0.997 | S. cerevisiae deletion strains, locus YMR263W, strain SAP30, hits give low values 0.986 | S. cerevisiae deletion strains, locus YMR307W, strain GAS1, hits give low values 0.843 | S. cerevisiae deletion strains, locus YNL067W, strain RPL9B, hits give low values 0.965 | S. cerevisiae deletion strains, locus YNL071W, strain lat1, hits give low values 0.987 | S. cerevisiae deletion strains, locus YNL128W, strain TEP1, hits give low values 0.988 | S. cerevisiae deletion strains, locus YNL153C, strain GIM3, hits give low values 0.988 | S. cerevisiae deletion strains, locus YNL209W, strain ssb2, hits give low values 0.988 | S. cerevisiae deletion strains, locus YNL233W, strain BNI4, hits give low values 0.976 | S. cerevisiae deletion strains, locus YNL248C, strain rpa49, hits give low values 0.991 | S. cerevisiae deletion strains, locus YNL250W, strain rad50, hits give low values 1.01 | S. cerevisiae deletion strains, locus YNL271C, strain bni1, hits give low values 1.01 | S. cerevisiae deletion strains, locus YNL298W, strain CLA4, hits give low values 0.995 | S. cerevisiae deletion strains, locus YNL307C, strain MCK1, hits give low values 0.992 | S. cerevisiae deletion strains, locus YNL322C, strain KRE1 (second series), hits give low values 0.987 | S. cerevisiae deletion strains, locus YNL322C, strain KRE1, hits give low values 0.995 | S. cerevisiae deletion strains, locus YNR049C, strain mso1, hits give low values 0.994 | S. cerevisiae deletion strains, locus YNR052C, strain pop2, hits give low values 1.02 | S. cerevisiae deletion strains, locus YOL006C, strain TOP1, hits give low values 0.885 | S. cerevisiae deletion strains, locus YOL012C, strain htz1 0.818 | S. cerevisiae deletion strains, locus YOL147C, strain pex11, hits give low values 0.999 | S. cerevisiae deletion strains, locus YOR001W, strain rrp6, hits give low values 0.994 | S. cerevisiae deletion strains, locus YOR061W, strain CKA2, hits give low values 0.997 | S. cerevisiae deletion strains, locus YOR069W, strain VPS5, hits give low values 1.01 | S. cerevisiae deletion strains, locus YOR070C, strain gyp1, hits give low values 0.998 | S. cerevisiae deletion strains, locus YOR080W, strain dia2, hits give low values 0.956 | S. cerevisiae deletion strains, locus YOR083W, strain WHI5, hits give low values 0.994 | S. cerevisiae deletion strains, locus YOR106W, strain vam3, hits give low values 0.988 | S. cerevisiae deletion strains, locus YOR136W, strain idh2, hits give low values 0.998 | S. cerevisiae deletion strains, locus YOR144C, strain elg1, hits give low values 0.995 | S. cerevisiae deletion strains, locus YOR184W, strain ser1, hits give low values 0.977 | S. cerevisiae deletion strains, locus YOR265W, strain rbl2, hits give low values 0.995 | S. cerevisiae deletion strains, locus YOR270C, strain vph1, hits give low values 0.992 | S. cerevisiae deletion strains, locus YOR290C, strain snf2, hits give low values 0.988 | S. cerevisiae deletion strains, locus YOR316C, strain cot1, hits give low values 1.01 | S. cerevisiae deletion strains, locus YPL051W, strain arl3, hits give low values 0.994 | S. cerevisiae deletion strains, locus YPL055C, strain LGE1, hits give low values 0.904 | S. cerevisiae deletion strains, locus YPL078C, strain atp4, hits give low values 0.988 | S. cerevisiae deletion strains, locus YPL106C, strain sse1, hits give low values 0.952 | S. cerevisiae deletion strains, locus YPL240C, strain hsp82, hits give low values 0.968 | S. cerevisiae deletion strains, locus YPL241C, strain CIN2, hits give low values 0.993 | S. cerevisiae deletion strains, locus YPR119W, strain clb2, hits give low values 1 | S. cerevisiae deletion strains, locus YPR141C, strain kar3, hits give low values 1.01 | S. cerevisiae deletion strains, locus YPR163C, strain tif3, hits give low values 0.997 | S. cerevisiae deletion strains, locus YPR167C, strain met16, hits give low values 1 | S. cerevisiae deletion strains, strain wtn01, hits give low values 1 | S. cerevisiae strains, strain wild type, hits give low values 0.994
